# Activity calls are given as the source filed them. The calls were made as follows: active = hit-call score of the fitted dose curve at least 0.9, where 1 is the maximum; inactive = score below 0.9.
# Read-out: not listed separately
# Test: BSK_3C_Vis: BioMAP Diversity Plus: 3C Assay for Morphology Visualization (AID 2283025);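 also: fitted both ways so gain or loss versus DMSO counts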;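 as to AC50: light microscopy image of cell morphology used as background control; cells imaged 24 h after dosing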
# Conditions: primary human endothelial cells (HUVEC)
# Outline: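 Endothelial cells from human umbilical vein were treated with test chemicals for 24 h and inspected by light microscopy for changes in cell conformation.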
Structure (SMILES),outcome,AC50
CCCCC(CC)CO (configuration not stated),inactive,
CC(=O)O[C@]1(C(C)=O)CC[C@H]2[C@@H]3C=C(Cl)C4=CC(=O)[C@@H]5C[C@@H]5[C@]4(C)[C@H]3CC[C@@]21C,inactive,
COc1ccc(OC(F)(F)F)cc1CN[C@H]1CCCN[C@H]1c1ccccc1,,3.29 µM (active)
CC(COCC(C)OC(=O)c1ccccc1)OC(=O)c1ccccc1 (configuration not stated),inactive,
Cc1occc(=O)c1O,inactive,
O=C(O)c1[nH]n(-c2ccc(S(=O)(=O)O)cc2)c(=O)c1N=Nc1ccc(S(=O)(=O)O)cc1,inactive,

# Read-out: Pselectin, SELP (gene 6403)
# Test: BSK_4H_Pselectin: BioMAP Diversity Plus: 4H Assay for Pselectin Biomarker Activity (AID 2283026)
# Conditions: primary human endothelial cells (HUVEC); actives raise or lower the signal
# Outline: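 Human vascular endothelium from umbilical vein; P-selectin measured by ELISA at 24 h post-dose, with cytotoxicity checked by sulforhodamine B total-protein staining in parallel cultures (0.1% SRB after 10% TCA fixation, read at 560 nm).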
Structure (SMILES),outcome,AC50
CS(=O)(=O)c1ccc([C@@H](C[C@H]2CCC(=O)C2)C(=O)Nc2cnccn2)cc1Cl,inactive,
O=C(O)CN(CC(=O)O)CC(=O)O,inactive,
CC1(C)C(=O)NC(=O)N1CO,inactive,
CC(C)c1cccc(C(C)C)c1NC(=O)NS(=O)(=O)c1cc(C(C)(C)O)co1,inactive,
CCCC(=O)O,inactive,
C=CCCCCCCCCCCCC,inactive,
CCCCC(CC)COP(=O)(OCC(CC)CCCC)OCC(CC)CCCC (configuration not stated),,12.2 µM (active)
NC1CCCCC1,inactive,
CC(=O)CC(c1ccccc1)c1c(O)c2ccccc2oc1=O (configuration not stated),inactive,
C=CCc1ccc(OC)c(OC)c1,inactive,
CC(C)OC(=O)C(C)(C)Oc1ccc(C(=O)c2ccc(Cl)cc2)cc1,,32.8 µM (active)
CCCCCCCCCC[N+](C)(C)[O-],inactive,
CCCCCCCC(=O)OC,inactive,
Oc1ccc(O)cc1,,20 µM (active)
CSc1ccc(Oc2ccc(S(N)(=O)=O)cc2CN(C)C)cc1C,inactive,
CCc1cc(C2=C(C(=O)O)N(c3ccccc3C(F)(F)F)S(=O)(=O)c3ccccc32)cc2c1OCO2,inactive,
